One assay addresses CHEK1. Nature of the assay: pooled miR-30 sensor sort-seq; sequence = guide strand. The settings on record: shRNA.
Turning to TATTTTATCATCCATTTCTAAC, the sensor-assay potency score (higher = more potent) was -1.06.
On the same count and under the same terms, as for TTTGGTAAAGAATCGTGTCATT, the figure is -0.878; as for TTCTTCACTAGAAGCACTGTTT, 0.0317; as for TGATATAGTAACCTGATTCATA, -0.794.
In turn, TAACCTGATTCATACAACTTTT came in with a sensor-assay potency score (higher = more potent) of -1.09.
Sequence TTTATTGATACAGATCTCTTTC gave a sensor-assay potency score (higher = more potent) of 0.115.
The same measure, in the same setting: as for TATCCCATAAGGAAAGACCTGT, the figure is -0.371; as for TTTGTCTGCATCCAATTTGGTA, -0.969.
Same read-out and setting: as for TTGTTGATATAGTAACCTGATT, the figure is -1.22; as for TAGCAGCACTATATTCACCAGG, -0.884; as for TTTTCTTCACTAGAAGCACTGT, 0.254.
Still for that read-out and setting: in the case of TTAATCTTCAGGAAGTGTCTCT it was 0.552; in that of TTTGTTGTACCATCTATCTTTT, -0.765; in that of TGTCTCTTGAACTCCAATCCAT, -0.483.
Take TTCCACAGGACCAAACATCAAC: the sensor-assay potency score (higher = more potent) is -1.04.
Still for that read-out and setting: as for TTCTGGTTTAATATCCCTGTGA, the figure is -0.58.
In the case of TTTCCAGTCAGAATACTCCTGA, the sensor-assay potency score (higher = more potent) was -0.0829.
Same read-out and setting: in the case of TAAAGTACCACACATCTTGTTC it was -0.726.

A further assay deals with CHI3L1. The assay is described as above. The settings on record: shRNA.
Sequence ATAATTAGTATGGTCACTGTGT showed a sensor-assay potency score (higher = more potent) of -0.0223.
TTTGACGCTTTCCTGGTCGTCG had a sensor-assay potency score (higher = more potent) of -0.339.
On the same count and under the same terms, as for TAGCAGACCAGTTTGTATGCAG, the figure is 0.269; as for TTGTATGCAGAGCAGCACTGGA, -1.21.
The sequence TTGGCAATGTCATAGCTGCTGT showed a sensor-assay potency score (higher = more potent) of -0.359.
In turn, TAGAGCGTCACATCATTCCACT displayed a sensor-assay potency score (higher = more potent) of -0.926.
On the same count and under the same terms, in the case of TTCAGGTACTGCACCTTGCTTT it was -0.412; in that of TTGCATCCTCCTGACCTCGGAA, -0.718.
With TATCTTGGCAATGTCATAGCTG, the sensor-assay potency score (higher = more potent) was 0.682.
Still for that read-out and setting: in the case of TTGAGTGTGTTGAGCATGCCGT it was -0.388; in that of TGAATCTGTCAGGACTTGCATC, -0.763.
In turn, TTCATTTCCTTGATTAGGGTGG showed a sensor-assay potency score (higher = more potent) of 0.13.
On the same count and under the same terms, as for ATCTTGGCAATGTCATAGCTGC, the figure is -1.04.
Still for that read-out and setting: in the case of TAGTCAGTGTTGCTGAATCTGT it was -1.28.
Same read-out and setting: as for TCTGTCAGGACTTGCATCCTCC, the figure is -0.579.
Turning to AAATCGTAGGTCATGATGCTAA, the sensor-assay potency score (higher = more potent) is -0.871.
Still for that read-out and setting: in the case of TTTCCTGGTCGTCGTATCCTAC it was -0.76.
TTTGTATGCAGAGCAGCACTGG: the sensor-assay potency score (higher = more potent) is -1.09.
TTGGAAAATCTTTGAGACCCAA gave a sensor-assay potency score (higher = more potent) of -0.569.
In turn, TTCCTTTATAAATTCGGCCTTC showed a sensor-assay potency score (higher = more potent) of -0.526.
Still for that read-out and setting: in the case of TTTGTCTCTCCGTCCAGGGTAG it was -0.776; in that of TTGAGCATGCCGTAGAGCGTCA, -0.951.

The record behind these values is the OligoGym collection.
Also: reference of the scale not given here.
